Data on 30 compounds can be found in PubChem BioAssay (NCATS).

Active and inactive are the calls of the source. The call rests on the fitted dose curve.

Holding throughout (assay): Confirmatory Screen for Target Class Profiling of Small Molecule Inhibitors of Methyltransferases (AID 1745852); on activity change, negative = inhibition: on the % scale 0 is the no-effect control and ±100 the full control effect
The target in assay [1] is Catechol O-methyltransferase (Homo sapiens) (UniProt P21964). The following applies: MTase-Glo luminescence, SAH detection, recombinant enzyme; measured here: COMT max response; stronger effect = lower value.
Sequence of Catechol O-methyltransferase (Homo sapiens) (P21964 whole entry, looked up): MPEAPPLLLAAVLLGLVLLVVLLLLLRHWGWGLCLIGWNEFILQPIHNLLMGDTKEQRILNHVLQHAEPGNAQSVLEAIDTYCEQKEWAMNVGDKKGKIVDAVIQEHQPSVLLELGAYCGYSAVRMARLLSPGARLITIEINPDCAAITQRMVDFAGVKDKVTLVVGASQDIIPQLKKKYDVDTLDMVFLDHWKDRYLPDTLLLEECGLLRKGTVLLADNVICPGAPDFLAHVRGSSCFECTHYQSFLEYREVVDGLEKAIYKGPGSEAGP
The target of assay [2] is Guanidinoacetate N-methyltransferase (Homo sapiens) (UniProt Q14353). The following applies: MTase-Glo luminescence, SAH detection, recombinant enzyme; activity change, negative = inhibition: at 57.3 µM (top of the series) unless noted; series mostly up to 57.3 µM.
For assay [3], the target named is Nicotinamide N-methyltransferase (Homo sapiens) (UniProt P40261). The following applies: MTase-Glo luminescence, SAH detection, recombinant enzyme; measured here: NNMT max response; stronger effect = lower value.
Sequence of Nicotinamide N-methyltransferase (Homo sapiens) (P40261 whole entry, looked up): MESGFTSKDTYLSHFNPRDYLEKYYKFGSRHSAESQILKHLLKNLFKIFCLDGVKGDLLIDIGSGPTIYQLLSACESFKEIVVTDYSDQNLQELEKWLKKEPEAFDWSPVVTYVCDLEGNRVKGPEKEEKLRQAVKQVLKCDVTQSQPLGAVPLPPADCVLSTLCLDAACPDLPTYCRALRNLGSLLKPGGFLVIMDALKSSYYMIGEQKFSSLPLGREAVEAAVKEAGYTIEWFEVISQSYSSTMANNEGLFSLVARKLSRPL
For assay [4], the target named is Phenylethanolamine N-methyltransferase (Homo sapiens) (UniProt P11086). The following applies: MTase-Glo luminescence, SAH detection, recombinant enzyme; measured here: PNMT max response; stronger effect = lower value.
Sequence of Phenylethanolamine N-methyltransferase (Homo sapiens) (P11086 whole entry, looked up): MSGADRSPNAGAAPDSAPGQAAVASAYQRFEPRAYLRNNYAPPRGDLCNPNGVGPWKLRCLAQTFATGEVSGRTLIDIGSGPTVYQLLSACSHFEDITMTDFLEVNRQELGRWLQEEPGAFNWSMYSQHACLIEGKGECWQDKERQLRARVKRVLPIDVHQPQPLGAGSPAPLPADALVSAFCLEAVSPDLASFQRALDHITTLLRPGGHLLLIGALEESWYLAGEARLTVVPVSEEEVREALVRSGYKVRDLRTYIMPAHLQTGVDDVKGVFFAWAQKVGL
Potency means the concentration at half of the fitted maximal effect.

Regarding `CNc1cc(C2CC(NC(=O)COc3ccc(Cl)cc3C)C2)nc(N)n1` (stereo not given), the activity in assay [1] was 7.09%; in assay [3], -5.16%; in assay [4], 6.12%. Moreover, the activity change, negative = inhibition in assay [2] worked out at 2.13%.

Take `COc1ccc(-c2cc3nc4c(c(=O)n3[nH]2)CN(C(=O)CN(C)S(=O)(=O)c2cnc[nH]2)CC4)cc1`: the activity in assay [1] was -19.9%; in assay [3], -27.5%; in assay [4] it was -19.5%. Further, the Potency in assay [2] is 21.5 µM (active).

`CCN(CC)CCNC(=O)CCc1nnc2n(CCc3ccccc3)c(=O)c3ccccc3n12`: the values for the activity in assay [1], in assay [3] and in assay [4] were -2.93%, -10.6% and 3.34%, respectively. In assay [2], the activity change, negative = inhibition came out at 1.05%.

In the case of `COc1cc(F)ccc1-c1cc(-c2ccc(=O)[nH]c2)c2cncn2c1`, the activity in assay [1] is -95.1%; in assay [3], -11%; in assay [4], -5.79%. Also, in assay [2], the activity change, negative = inhibition was -5.99% [at 85.7 µM].

Regarding `O=C(O)c1ccc2c(c1)C1C=CCC1C(c1ccc(Cl)cc1)N2` (stereo not given), the activity was -24.7% in assay [1], -22.4% in assay [3] and -23.3% in assay [4]. In assay [2], the Potency is 42.9 µM (active).

As to `C[C@H]1CN(C(=O)c2nn(C)c3ccccc23)C[C@@H]1c1nc(-c2cccnc2)no1`, the figures for the activity in assay [1], in assay [3] and in assay [4] were 15.6%, -94% and 7.38%, respectively. The activity change, negative = inhibition in assay [2] worked out at 7.54%.

On to `O=C(NCc1cccc(Cl)c1)c1sc(=S)n2c1[nH]c(=O)c1cc3c(cc12)OCO3`, for which the activity in assay [1] is -21.3%; in assay [3] it was -63.2%; in assay [4], -39.9%. In addition, the Potency in assay [2] is 27.1 µM (active).

Consider `CC(C)CCn1c(=O)c2ccccc2n2c(CCC(=O)N3CCN(c4ccc(F)cc4)CC3)nnc12`, for which the activity in assay [1] is 1.78%; in assay [3] it was -61.2%; in assay [4], -6.79%. Also, the activity change, negative = inhibition in assay [2] was found to be 0%.

Consider `O=C(c1ccc(C2CCCNC2)cc1)N1CCN(c2ccncc2)CC1` (stereo not given), for which the activity in assay [1] was 3.41%; in assay [3], -3.55%; in assay [4], 3.06%. Besides, in assay [2], the activity change, negative = inhibition amounted to 2.03%.

`CCOC(=O)c1cc2n(n1)CC(C)(C(=O)NCCC(C)C)N(c1ccccc1C)C2=O` (stereo not given): the activity in assay [1] was 2.78%; in assay [3], 3.85%; in assay [4], 1.34%. Besides, the Potency entry in assay [2] is “inactive”.

Turning to `COc1ccc(S(=O)(=O)N2CCC(n3c(=O)[nH]c4ccccc43)CC2)cc1`, the activity in assay [1] was -23.2%; in assay [3], -15.3%; in assay [4] it was -23.9%. In addition, the activity change, negative = inhibition in assay [2] was -12%.

As to `COc1ccc(CCNC(=O)c2ccc3c(=O)nc4c(-c5cccc(F)c5)n[nH]n4c3c2)cc1OC`, the activity in assay [1] is -16%; in assay [3] it was -27.1%; in assay [4] it was -14.6%. The Potency in assay [2] is 10.8 µM (active).

As for `CC(C)CCNC(=O)c1ccc2c(=O)[nH]c3c(C(=O)NC(C)C)sc(=S)n3c2c1`, the values for the activity in assay [1], in assay [3] and in assay [4] were -37.8%, -37.9% and -33.6%, respectively. Further, the Potency in assay [2] was 27.1 µM (active).

With `CN(CCCNC(=O)Cn1ccc2cc(S(=O)(=O)N3CCCCC3)ccc21)C1CCCCC1`, the activity in assay [1] was 1.24%; in assay [3], -1.2%; in assay [4], 0.276%. Besides, the activity change, negative = inhibition in assay [2] was 0.637%.

With `O=C(N[C@H](C1CCNCC1)C1CC(O)C1)c1ccc2nccnc2c1` (stereo not given in full), the values for the activity in assay [1], in assay [3] and in assay [4] were -0.82%, 10.8% and 3.61%, respectively. Besides, in assay [2], the activity change, negative = inhibition came out at 1.16%.

Turning to `CC(C)CCNC(=O)c1ccc2c(=O)[nH]c3c(C(=O)NC4CCCC4)sc(=S)n3c2c1`, the values for the activity in assay [1], in assay [3] and in assay [4] were -37.7%, -45.4% and -38.7%, respectively. For the same compound, the Potency in assay [2] is 27.1 µM (active).

Turning to `CCNc1ncc(CN2CCN(c3ccncc3)CC2)cn1`, the activity in assay [1] was 4.09%; in assay [3], -0.695%; in assay [4], 1.91%. Further, in assay [2], the activity change, negative = inhibition stood at 1.98%.

Turning to `CN1CCN(c2ncnc3sc4c(c23)CCNC4)CC1`, the activity in assay [1] is -1.43%; in assay [3], -71.2%; in assay [4], -15%. Also, in assay [2], the activity change, negative = inhibition was determined as 0.536%.

On to `c1ccc(-c2[nH]nc3ncc(-c4cn[nH]c4)nc23)cc1`, for which the activity in assay [1] was -73.4%; in assay [3] it was -59.9%; in assay [4] it was -83.4%. The Potency in assay [2] was 31.2 µM (active).

For the compound `Cn1cc2c3c(cccc31)CN(C(=O)c1ccccc1F)CC2`, the activity in assay [1] was -1.46%; in assay [3], -50.7%; in assay [4], -0.857%. Besides, in assay [2], the activity change, negative = inhibition was determined as 8.53%.

Regarding `COc1ccc(CCN2C(=O)c3cc4occc4n3CC2(C)C(=O)NC2CCCCC2)cc1OC` (stereo not given), the activity was 2.48% in assay [1], -47.9% in assay [3] and 1.36% in assay [4]. In assay [2], the activity change, negative = inhibition was found to be 0%.

For the compound `COc1ccc(OC)c2c1cc1n2CC(C)(C(=O)NC2CCCCC2)N(Cc2cccnc2)C1=O` (stereo not given), the activity in assay [1] is -8.96%; in assay [3], -28.2%; in assay [4] it was -10.7%. For the same compound, the activity change, negative = inhibition in assay [2] is -5.74%.

For `COc1ccccc1-c1[nH]nc2ncc(C(=O)NCC3CC3)nc12`, the activity in assay [1] is -33.3%; in assay [3], -16.5%; in assay [4], -40.5%. In addition, the activity change, negative = inhibition in assay [2] was -13.8% [at 85.7 µM].

For the compound `CCOCCCN1C(=O)c2cc3c(OC)ccc(OC)c3n2CC1(C)C(=O)NC1CCCCC1` (stereo not given), the activity in assay [1] was -8.08%; in assay [3], -17.7%; in assay [4], -10.4%. Further, the activity change, negative = inhibition in assay [2] was -4.76%.

As for `Cn1c(=O)n(C)c2cc(S(=O)(=O)Nc3cc4c(cc3NCc3ccccc3)n(C)c(=O)n4C)ccc21`, the figures for the activity in assay [1], in assay [3] and in assay [4] were -26%, -35.1% and -25.2%, respectively. The Potency in assay [2] is 21.5 µM (active).

For the compound `COc1ccc(CN2C(=O)c3cc4sccc4n3CC2(C)C(=O)NC2CCC(C)CC2)cc1OC` (stereo not given), the activity was -5.8% in assay [1], -79.1% in assay [3] and -7.08% in assay [4]. Besides, the activity change, negative = inhibition in assay [2] was 0.162%.

Consider `CC(C)CCn1c(=O)c2ccccc2n2c(CCC(=O)N3CCN(Cc4ccccc4)CC3)nnc12`, for which the activity in assay [1] was 3.34%; in assay [3], -63.2%; in assay [4], -0.865%. For the same compound, the activity change, negative = inhibition in assay [2] is 0%.

Turning to `CCN1CCN(c2nc3c(S(=O)(=O)c4ccc(Br)cc4)nnn3c3ccccc23)CC1`, the values for the activity in assay [1], in assay [3] and in assay [4] were 1.75%, -1.61% and -3.25%, respectively. Also, in assay [2], the activity change, negative = inhibition was 2.08%.

Regarding `CC1CCCCN1CCCNC(=O)c1cc2c(s1)CN(C1CCCC1)C2` (stereo not given), the figures for the activity in assay [1], in assay [3] and in assay [4] were 3.35%, 3.93% and 4.11%, respectively. Further, the activity change, negative = inhibition in assay [2] is 2.38%.

For the compound `OC1(Cn2ccnc2)CCN(Cc2ccccc2Cn2cccn2)CC1`, the activity in assay [1] amounted to 3.04%; in assay [3], 4.14%; in assay [4], 5.79%. Moreover, the activity change, negative = inhibition in assay [2] is 3.7%.
